# In PubChem BioAssay (EPA / NIEHS):
# Results filed as inconclusive are left out. Active and inactive are the calls of the source. The calls were made as follows: active = hit-call score of the fitted dose curve at least 0.9, where 1 is the maximum; inconclusive = response in the unintended direction; inactive = score below 0.9.
# Molecular target: Nuclear receptor subfamily 1 group I member 3 (Homo sapiens) (UniProt Q14994)
# Test: ATG_CAR_TRANS: Attagene TRANS-FACTORIAL HepG2 Assay for human Constitutive Androstane Receptor (CAR) (AID 2282969);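 also: activators raise reporter mRNA above DMSO so AC50 marks induction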
# Conditions: HepG2 Attagene TRANS-FACTORIAL CAR reporter
# Protocol: ATG_TRANS is a cell-based, multiplexed-readout assay that uses HepG2, a human liver cell line, with measurements taken at 24 hours after chemical dosing in a 24-well plate.ATG_CAR_TRANS is one of 30 assay component(s) measured or calculated from the ATG_TRANS assay. It is designed to make measurements of mRNA induction, a form of inducible reporter, as detected with fluorescence intensity signals by Reverse transcription polymerase chain reaction (RT-PCR) and Capillary electrophoresis technology.Data from the assay component ATG_CAR_TRANS was analyzed into 1 assay endpoint. This assay endpoint, ATG_CAR_TRANS, was analyzed in the positive analysis fitting direction relative to DMSO as the negative control and baseline of activity. Using a type of inducible reporter, measures of mRNA for gain-of-signal activity can be used to understand the reporter gene at the transcription factor-level as they relate to the gene NR1I3. Furthermore, this assay endpoint can be referred to as a primary readout, because this assay has produced multiple assay endpoints where this one serves a reporter gene function. To generalize the intended target to other relatable targets, this assay endpoint is annotated to the nuclear receptor intended target family, where the subfamily is non-steroidal.
# Human liver HepG2 cells are transiently transfected with multiple reporter transcription units (MRTUs) in 6-well plates using FuGene 6 reagent (Roche; 3 ml FuGene/1 mg DNA). The MRTU constructs are regulated by a cis-regulating element (promoter). […] A major difference between the CIS and TRANS system is that in CIS activities of endogenous TFs are measured, whereas the TRANS assay evaluates changes in activities of exogenous, chimeric NR-Gal4 proteins. […] At the end of 24 hour incubation, total RNA was isolated using TriZol reagent (Invitrogen). The isolated RNA is then reverse-transcribed using oligo(dT) primer and Mo-MLV reverse transcriptase (Invitrogen) with DNAse I (Ambion) treatment for 30 min. The one-tenth of the produced cDNA was amplified by PCR using Taq DNA polymerase (Invitrogen) and two reporter sequence-specific primers. The PCR products were fluorescently labeled by primer extension with 6-arboxyfluorescein (6-FAM) 5'-labeled reporter sequence-specific primer (2 min at 95 C, 20 s at 68 C and 10 min at 72 C) and these products were digested with 5U of HpaI (New England Biolabs) for 2h at 37 C. The fragments were purified using Qiaquick PCR columns (Qiagen), analyzed on an ABI 3130xL genetic analyzer (Applied Biosystems) with peak positions identified by using a set of X-rhodamine (ROX)-labeled MapMarker1000 molecular weight standards (BioVentures). The raw capillary electrophoresis data was processed using Attagraph software (Attagene).
# Nuclear receptor subfamily 1 group I member 3 (Homo sapiens), sequence (Q14994 whole entry, looked up): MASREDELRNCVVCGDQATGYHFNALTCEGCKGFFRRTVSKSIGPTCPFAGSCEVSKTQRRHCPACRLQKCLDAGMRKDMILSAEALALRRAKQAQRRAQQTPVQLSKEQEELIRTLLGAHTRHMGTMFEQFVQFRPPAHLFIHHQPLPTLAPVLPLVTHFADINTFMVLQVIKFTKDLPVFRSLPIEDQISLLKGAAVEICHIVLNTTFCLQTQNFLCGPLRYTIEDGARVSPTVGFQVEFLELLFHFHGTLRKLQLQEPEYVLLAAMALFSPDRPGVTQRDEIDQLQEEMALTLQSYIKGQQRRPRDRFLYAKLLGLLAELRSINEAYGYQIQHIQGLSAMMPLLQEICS
row,Compound,outcome
1,Cc1c(O)cccc1O,inactive
2,CCC1(C)C(=O)N(Cl)C(=O)N1Cl (stereo not given),inactive
3,CC(CC=O)CC(C)(C)C (stereo not given),inactive
4,CC(C)COC(=O)CC(C(=O)OCC(C)C)S(=O)(=O)O (stereo not given),inactive
5,CCOC(=O)CC(=O)c1ccccc1,inactive
6,Cc1noc(NS(=O)(=O)c2ccc(N)cc2)c1C,inactive
7,CCCCC(=O)O,inactive
8,C=CC(=O)OCC(C)OCC(C)OCC(C)OC(=O)C=C (stereo not given),inactive
9,O=C(Cl)c1ccc(C(=O)Cl)cc1,inactive
10,CCCCC(C=O)CC (stereo not given),inactive
11,COc1cc(C)ccc1O,inactive
12,CC1=NN(c2ccc(S(=O)(=O)O)cc2)C(=O)C1N=Nc1ccccc1 (stereo not given),inactive
13,[Cl][Sc]([Cl])[Cl],inactive
14,CC1C(C)(C)C2=C(C(=O)CCC2)C1(C)C (stereo not given),inactive
15,C=C(C)C(=O)OCC(O)COc1ccc(C(C)(C)c2ccc(OCC(O)COC(=O)C(=C)C)cc2)cc1 (stereo not given),inactive
16,CC(C)CCOCc1ccccc1,inactive
17,COC(OC)(C(=O)c1ccccc1)c1ccccc1,inactive
18,COc1cc(O)c(C(=O)c2ccccc2)cc1S(=O)(=O)O,inactive
19,CC1=C(O)C(=O)C(C)O1 (stereo not given),inactive
20,CCc1cccc(C)c1N(C(=O)CS(=O)(=O)O)C(C)COC (stereo not given),inactive

row,Compound,outcome
1,C=CC(=O)NCOCCCC,inactive
2,CCOc1ccc(NC(N)=O)cc1,inactive
3,CC1=CC=C(C(C)C)CC1,inactive
4,C=Cc1ccc(OC(C)=O)cc1,inactive
5,CC(C)CC(=O)OCc1ccccc1,inactive
6,COC(=O)C=Cc1ccccc1,inactive
7,CCCCCCCOC(=O)c1ccc(O)cc1,inactive
8,O=C1CCCCCCCCCCCN1,inactive
9,CCCCC1C(=O)N(c2ccccc2)N(c2ccccc2)C1=O,inactive
10,c1ccc2c(c1)[nH]c1ccccc12,inactive
11,CCCCCCCCCC[N+](C)(CCCCCCCCCC)CCC[Si](OC)(OC)OC,inactive
12,Oc1ccc(-c2ccccc2)c(Cl)c1,inactive
13,Fc1ccc(Br)cc1,inactive
14,Nc1cccc(N)n1,inactive
15,CCCCCCCO,inactive
16,CCCCOCC(C)O (stereo not given),inactive
17,CC=C(C)C=CC=C(C)C,inactive
18,Cn1ccnc1,inactive
19,CC(C)(c1ccccc1)c1ccc(Nc2ccc(C(C)(C)c3ccccc3)cc2)cc1,inactive
20,CCNc1nc(NC(C)(C)C)nc(OC)n1,inactive
